Mcl1 Noxa PPI: disrupts binding of human Mcl-1 to Noxa peptide; TR-FRET Mcl-1/Noxa peptide binding, 2 h; inhibition, % at 21.7 µM; 220,000 compounds, 1.5% hits; AID 1022;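 active means compounds that cut the protein-peptide binding signal by more than 50% relative to plate controls in a single-dose test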;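 further: His-tagged Mcl-1 with rhodamine Noxa BH3 peptide and terbium anti-His antibody; 0% = Mcl-1 plus Noxa peptide wells and 100% = peptide-only wells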
Target sequence (Q07820 whole entry, looked up): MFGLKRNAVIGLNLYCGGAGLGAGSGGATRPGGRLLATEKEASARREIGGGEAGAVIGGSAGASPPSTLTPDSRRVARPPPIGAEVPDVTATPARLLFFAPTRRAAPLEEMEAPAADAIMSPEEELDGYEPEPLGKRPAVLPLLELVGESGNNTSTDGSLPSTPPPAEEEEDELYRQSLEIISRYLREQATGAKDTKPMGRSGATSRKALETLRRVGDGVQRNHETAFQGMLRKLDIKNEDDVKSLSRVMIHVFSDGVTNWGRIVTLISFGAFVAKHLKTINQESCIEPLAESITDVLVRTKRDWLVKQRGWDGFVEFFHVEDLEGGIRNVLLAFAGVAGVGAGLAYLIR
Mcl1 Bid PPI: disrupts binding of human Mcl-1 to Bid peptide; Q07820; TR-FRET Mcl-1/Bid-Dy647 peptide binding, 1536-well; inhibition, % at 21.7 µM; 220,000 compounds, 0.97% hits; AID 1021;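 active means compounds that cut the binding signal by more than half at the single screening dose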;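 further: His-tagged Mcl-1 with europium anti-His antibody binding Bid BH3 peptide; 0% = Mcl-1 plus peptide wells and 100% = peptide-only wells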
Mcl-1 Bim block: inhibitors of Bim-Mcl-1 interaction, human; 190,000 compounds, 0.1% hits; inhibition, % at 10 µM; Q07820; Bead-based flow cytometry, Bim peptide-Mcl-1 binding; AID 1009; in the data active means inhibition above about 40%;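 further: 0% = no compound tracer wells and 100% = peptide blocker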
MCL1 BIM primary: disrupts human MCL1 binding to BIM-BH3 peptide; Q07820; GST-MCL1 / FITC-Bim-BH3 fluorescence polarization; inhibition, % at 10.9 µM; 320,000 compounds, 0.68% hits; AID 2057;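 active means inhibition above the mean inhibition of all tested compounds plus 3 SD, set per campaign, cut at about 40% in these data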;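 further: 0% = DMSO wells and 100% = unlabeled Bim-BH3 peptide control; higher means more loss of mP so more displacement of Bim peptide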
Starred values were filed as active, the others as inactive; . = not tested or not shown; + = active, no number; ! = a repeat was not active. In the library only some 2% were active in any assay of this set; here they are far more common.

SMILES	Mcl1 Noxa PPI	Mcl1 Bid PPI	Mcl-1 Bim block	MCL1 BIM primary
CCc1ccc2c(COn3nnc4ccc(S(=O)(=O)N(C)C)cc43)cc(=O)oc2c1	11.9	52.7*	-9.0	-5.1
Cc1ccc(OCC(=O)NCc2ccco2)c([N+](=O)[O-])n1	7.9	79.6*	-3.0	3.2
Nc1[nH]c(=O)ncc1F	-9.9	57.5*!	-1.0	-8.9
CC1CN(C(=O)N2c3ccccc3Sc3ccccc32)C(C)CC1=O (stereo unspecified)	70.2*	-17.6	-2.0	3.7
Cc1cc(O)c(C=O)c2c1C(=O)Oc1c(CO)c(O)c3c(c1O2)C(O)OC3=O (stereo unspecified)	53.3*	40.4	1.0	103.1*
CCCCC[C@H](O)/C=C/[C@H]1C=CC(=O)[C@@H]1C/C=C\CCCC(=O)O	69.3*	42.4	-3.0	.
C(=C\c1ccco1)/c1ccc2ccccc2n1	74.3*	-87.3	.	18.4
COC(=O)c1c(NC(=O)c2ccccc2F)sc(C(=O)N2CCOCC2)c1C	.	.	.	5.6
Cn1c(SCC(=O)NNC(=O)c2ccccc2)nnc1C(F)(F)F	.	.	.	-1.7
Cc1cccc(Nc2cc(C)c3c(O)cccc3n2)c1C	53.3*	-5.1	0.0	0.5
CCOC(=O)c1sc2nc(N3CCOCC3)c3c(c2c1N)CCCC3	-0.5	-22.7	3.0	-6.4
O=C1NC(=O)/C(=C/c2ccc(-c3cc(C(=O)O)ccc3Cl)o2)S1	.	.	.	42.3*
OC(COCc1ccccc1)CN1CCN(Cc2ccc3c(c2)OCO3)CC1 (stereo unspecified)	55.1*	8.7	-1.0	-4.8
N#CC1=C(S)N(c2ccccc2)C(c2ccc(-c3cc(Cl)ccc3Cl)o2)NC1=O (stereo unspecified)	75.5*	-31.5	-4.0	-8.5
CCOC(=O)c1c(C)c(C(=O)Nc2ccc(N(C)C)cc2)c(C)n1CC	56.1*	-11.8	3.0	-2.2
COc1cc(C=Nc2cccc(C)c2)c(O)c([N+](=O)[O-])c1	39.0	-80.7	53.0*	12.5
COc1ccc(-c2csc(NC(=S)NC(=O)/C=C/c3ccco3)n2)cc1Br	65.7*	7.7	.	4.5
O=C(CCCCCN1C(=O)c2ccccc2C1=O)Oc1ccc2c3c(c(=O)oc2c1)CCC3	8.8	-40.2	0.0	0.7
CN(Cc1nc(-c2ccc(Cl)cc2)no1)C(=O)c1ccc2c(c1)OCO2	.	.	.	2.4
COc1cccc(C(C)NC(=O)Nc2ccccc2Cl)c1 (stereo unspecified)	6.8	-24.8	1.0	4.7
CCN(CC)c1ccc2cc(-c3nc4ccccc4n3C)c(=O)oc2c1	0.7	0.9	3.0	-5.9
CCc1ccc(CNC(=O)CCc2cn(C)c3ccccc23)cc1	.	.	.	-6.0
CCCCC1=CC2=C(c3ccco3)C(=O)C(C)(OC(=O)c3ccc(OC)cc3)C(=O)C2=CN1c1ccc(OC)cc1 (stereo unspecified)	20.3	-106.8	.	31.9
COc1cc2c(cc1NC(=O)CSc1ccccc1)oc1ccccc12	7.1	-5.7	5.0	4.0
CCOc1ccc(/C=N/NC(=O)c2cc(-c3ccco3)nc3ccccc23)cc1	44.9	-18.6	0.0	-2.0
SMILES	Mcl1 Noxa PPI	Mcl1 Bid PPI	Mcl-1 Bim block	MCL1 BIM primary
Cn1cc(Br)c(C(=O)Nc2c(F)c(F)c(F)c(F)c2F)n1	5.4	-19.6	-3.0	-2.5
COc1ccc(Br)c(C(=O)NC2CCCC2)c1	-8.2	-26.5	-2.0	-3.1
COc1cc(/C=N/NC(=O)C2CCN(CC(O)COCc3ccccc3)CC2)ccc1O (stereo unspecified)	0.1	-17.7	0.0	0.9
CCc1ccc2[nH]c(=O)c(C(c3nnnn3CC3CCCO3)N3CCN4CCCC4C3)cc2c1 (stereo unspecified)	9.8	95.5*	1.0	5.9
CC(C)Cn1c(SCC(=O)N(C)c2c(N)n(Cc3ccccc3)c(=O)[nH]c2=O)nc2ccccc21	.	.	.	4.4
CN(C)S(=O)(=O)c1cccc(N=c2scc(-c3ccc4c(c3)NC(=O)CO4)n2CC2CCCO2)c1 (stereo unspecified)	-2.8	74.2*	-1.0	3.0
COc1ccc(C)cc1NC(=O)CCN1CCN(C/C=C/c2ccccc2)CC1	.	.	.	0.0
CCC12OC(=N)C(C#N)(C1C)C(C#N)(C#N)C(c1ccccc1)O2 (stereo unspecified)	18.8	-12.8	-1.0	25.2
Cc1ccccc1OCCNC(=O)CNC(=O)c1ccccc1O	.	81.5*	-4.0	-0.1
CCCC1=C(C(=O)OCC)C(c2sccc2C)n2ncnc2N1 (stereo unspecified)	4.6	1.3	.	-2.4
CSc1nc(N(CCO)CCO)c2sc3nc(-c4ccco4)c4c(c3c2n1)CCC4	106.7*	80.0*	9.0	.

Bioassay records from PubChem BioAssay.
